In article PMC8769072, “Proteome‐scale mapping of binding sites in the unstructured regions of the human proteome” (Molecular Systems Biology, 2022):

B1: DAZAP2, Q15038 (peptide)
chain: HLPQAPPYTDAPPAYS
B2: LDLRAD3, Q86YD5 (peptide)
chain: GSPPSYSEALLDQRPA
B3: EGR2, P11161 (peptide)
chain: TSSSLAYPPPPSYPSP
B4: CYYR1, Q96J86 (peptide)
chain: ADLPPPYSPTPQGPAQ
B5: VPS37A, Q8NEZ2 (peptide)
chain: FLPPYPPQEANRSITS
B6: ABCA2, Q9BZC7 (peptide)
chain: DLPAYTSPTNFPAVLS
B7: AATK, Q6ZMQ8 (peptide)
chain: TPTPAPFSRFTVSPAP
B8: RBM14, Q96PK6 (peptide)
chain: NSTPPPYERTRLSPPR
B9: STPG4, Q8N801 (peptide)
chain: NNPVLNDLPQYMPPDF
B10: RINT1, Q6NUQ1 (peptide)
chain: SEGTDNGDLPSYVSAF
B11: OTUD7B, Q6GQQ9 (peptide)
chain: LAGGPAVGGLPPYATF
B12: CLEC7A, Q9BXN2 (peptide)
chain: EDGYTQLHFDSQSNTR
B13: PI4K2A, Q9BTU6 (peptide)
chain: RAQPPDYTFPSGSGAH
B14: EGR3, Q06889 (peptide)
chain: ALPPYSNAGDLYSEPV
B15: PROSER1, Q86XN7 (peptide)
chain: LANVIAPPPPPYTPNP
B16: GRSF1, Q12849 (peptide)
chain: YLEDLPPPPEYELAPS
B17: SLC12A3, P55017 (peptide)
chain: DATLASGRFTISTLLS
B18: WNK4, Q96J92 (peptide)
chain: SEEGKPQLVGRFQVTS
B19: PRDM4, Q9UKN5 (peptide)
chain: PPPQYIHPNSINVDGN
B20: SLC12A2, P55011 (peptide)
chain: SEEAKGRFRVNFVDPA
B21: LYPD5, Q6UWN5 (peptide)
chain: QSNADALPPDYSVVRG
B22: LMTK3, Q96Q04 (peptide)
chain: FSRFSVSPALETPGPP
B23: ABRAXAS2, Q15018 (peptide)
chain: ASDPPPPYSDFHPNNQ
B24: RUNX2, Q13950 (peptide)
chain: ATTHYHTYLPPPYPGS
B25: AATK, Q6ZMQ8 (peptide)
chain: SPAPTSRFSITHVSDS
B26: CEACAM5, P06731 (peptide)
chain: FRVYPELPKPSISSNN
B27: ESS2, Q96DF8 (peptide)
chain: GKMSREPPPPYVTPAT
B28: NFATC4, Q14934 (peptide)
chain: YLSEGFGYGMPPLYPQ
B29: C11orf53, Q8IXP5 (peptide)
chain: DLHHTPGYPTPPPYPF
B30: BAIAP2L1, Q9UHR4 (peptide)
chain: SVVIPPPDYLEALSMG
B31: TNRC18, O15417 (peptide)
chain: LEDVSKPPAYAYPATP
B32: SMAD6, O43541 (peptide)
chain: LAGPESPPPPYSRLSP
B33: TMEM61, Q8N0U2 (peptide)
chain: KVVDIPTYEEAVSFPV
B34: CCDC87, Q9NVE4 (peptide)
chain: LPSYPVAPTSRASPSP
B35: BSN, Q9UPA5 (peptide)
chain: RDPEPPEPPTYRAQGV
B36: GADD45GIP1, Q8TAE8 (peptide)
chain: WYPSLATMQESLRVKQ
B37: SYNPO, Q8N3V7 (peptide)
chain: TAPPTYTETLSTAPLA
B38: PIK3R6, Q5UE93 (peptide)
chain: RFEVAPAPEPASGAQK
B39: MEIS3, Q99687 (peptide)
chain: MARRYDELPHYPGIVD
B40: SLC12A7, Q9Y666 (peptide)
chain: MPTNFTVVPVEAHADG
B41: SH3D21, A4FU49 (peptide)
chain: SPPDYLQTVSHPEVYR
B42: SYNPO2, Q9UMS6 (peptide)
chain: TSPIADFPAPPPYSAV
B43: N4BP3, O15049 (peptide)
chain: ALPEPPPPYEFSASSA
B44: TTN, Q8WZ42 (peptide)
chain: SWNPPEYDGGAQISNY
B45: UBE2L6, O14933 (peptide)
chain: KPPPYLRNLSSDDANV
B46: TMEM59L, Q9UK28 (peptide)
chain: EDSLPPYKLKLDLTKL
B47: SLC12A1, Q13621 (peptide)
chain: DSVPSNTNRFQVSVIN
B48: WNK1, Q9H4A3 (peptide)
chain: TKVGRFQVTTTANKVG
B49: TBP, P20226 (peptide)
chain: MDQNNSLPPYAQGLAS
B50: SV2A, Q7L0J3 (peptide)
chain: HDEAWMVLKQVHDTNM
B51: TMEM51, Q9NW97 (peptide)
chain: RLSISLPSYESLTGLD
B52: ATN1, P54259 (peptide)
chain: VSNQPPKYTQPSLPSQ
B53: PLSCR1, O15162 (peptide)
chain: NLPVGYPPQYPPTAFQ
B54: CRTC2, Q53ET0 (peptide)
chain: DQRLPPYPYSSPSLVL
B55: DNAH2, Q9P225 (peptide)
chain: NWNEWKTGRFLILQTE
B56: UVSSA, Q2YD98 (peptide)
chain: YPSLTNLKAQADTARA
B57: FAM168A, Q92567 (peptide)
chain: TAPPPYSPSPNPYQTA
B58: RHBDD1, Q8TEB9 (peptide)
chain: RNSPPPYGFHLSPEEM
B59: ZNF148, Q9UQR1 (peptide)
chain: DKNDYLPLYSSSTKVK
B60: JCAD, Q9P266 (peptide)
chain: LALSDPGLEPPVYVPP
B61: SH2D3A, Q9BRG2 (peptide)
chain: ASERPPTYAELVPRVP

target: NEDD4 890-928, P46934
Sequence (P46934 890-928): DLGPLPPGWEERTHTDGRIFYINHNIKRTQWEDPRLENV

Selected by phage display, active:
B1 confidence 3
B2 confidence 3
B3 confidence 3
B4 confidence 2
B5 confidence 3
B6 confidence 3
B8 confidence 3
B9 confidence 3
B10 confidence 2
B11 confidence 2
B13 confidence 2
B14 confidence 2
B15 confidence 2
B16 confidence 2
B19 confidence 2
B21 confidence 2
B23 confidence 3
B24 confidence 2
B27 confidence 4
B28 confidence 2
B29 confidence 3
B30 confidence 4
B31 confidence 3
B32 confidence 3
B33 confidence 2
B34 confidence 3
B35 confidence 3
B37 confidence 3
B39 confidence 3
B41 confidence 3
B42 confidence 4
B43 confidence 3
B44 confidence 2
B45 confidence 2
B46 confidence 2
B49 confidence 2
B51 confidence 2
B52 confidence 3
B53 confidence 2
B54 confidence 4
B57 confidence 3
B58 confidence 2
B59 confidence 2
B60 confidence 3
B61 confidence 3

target: YAP1 169-207, P46937
Sequence (P46937 169-207): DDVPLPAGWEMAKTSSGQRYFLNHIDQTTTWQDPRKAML

Selected by phage display, active:
B4 confidence 3
B27 confidence 4
B29 confidence 3
B30 confidence 3
B46 confidence 4
B52 confidence 2
B54 confidence 3

target: OXSR1 434-527, O95747
Sequence (O95747 434-527): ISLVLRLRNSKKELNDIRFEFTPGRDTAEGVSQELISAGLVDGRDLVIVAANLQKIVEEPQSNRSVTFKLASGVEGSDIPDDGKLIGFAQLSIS

Selected by phage display, active:
B7 confidence 3
B17 confidence 2
B18 confidence 4
B20 confidence 2
B22 confidence 2
B25 confidence 2
B38 confidence 3
B40 confidence 2
B47 confidence 4
B48 confidence 4
B55 confidence 3

target: MAP1LC3B 2-119, Q9GZQ8

Selected by phage display, active:
B12 confidence 2
B50 confidence 3

target: PDCD6IP 360-702, Q8WUM4
Sequence (Q8WUM4 360-702): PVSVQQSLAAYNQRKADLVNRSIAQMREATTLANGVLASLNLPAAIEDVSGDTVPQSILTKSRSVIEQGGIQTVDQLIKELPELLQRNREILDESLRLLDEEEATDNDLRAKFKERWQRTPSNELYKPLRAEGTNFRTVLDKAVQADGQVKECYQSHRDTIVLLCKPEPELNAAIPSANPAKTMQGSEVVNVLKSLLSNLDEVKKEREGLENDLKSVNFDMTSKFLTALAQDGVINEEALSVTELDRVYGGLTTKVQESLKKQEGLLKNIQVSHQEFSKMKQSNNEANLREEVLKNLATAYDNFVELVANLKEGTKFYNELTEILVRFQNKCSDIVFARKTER

Selected by phage display, active:
B26 confidence 3
B36 confidence 3
B56 confidence 2
